Our source for the outcome, Potency and max activation values is PubChem BioAssay (Tox21).

For test [1], the target named is Thyrotropin-releasing hormone receptor (Homo sapiens) (UniProt P34981). As to the kind of experiment: qHTS assay to identify small molecule agonists of the thyrotropin-releasing hormone receptor (TRHR) signaling pathway (AID 1346891; calls by dose curve;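 note: HEK293 cells expressing TRHR with calcium dye readout; series mostly up to about 58 µM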). Summed up: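 In 1536-format, 1500 TRHR-Hek293 cells per well grew 18 h, took up calcium dye for 2 h at 37 °C, received compound, and were read kinetically; 15-point titrations, triplicates.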
Thyrotropin-releasing hormone receptor (Homo sapiens), sequence (P34981 whole entry, looked up): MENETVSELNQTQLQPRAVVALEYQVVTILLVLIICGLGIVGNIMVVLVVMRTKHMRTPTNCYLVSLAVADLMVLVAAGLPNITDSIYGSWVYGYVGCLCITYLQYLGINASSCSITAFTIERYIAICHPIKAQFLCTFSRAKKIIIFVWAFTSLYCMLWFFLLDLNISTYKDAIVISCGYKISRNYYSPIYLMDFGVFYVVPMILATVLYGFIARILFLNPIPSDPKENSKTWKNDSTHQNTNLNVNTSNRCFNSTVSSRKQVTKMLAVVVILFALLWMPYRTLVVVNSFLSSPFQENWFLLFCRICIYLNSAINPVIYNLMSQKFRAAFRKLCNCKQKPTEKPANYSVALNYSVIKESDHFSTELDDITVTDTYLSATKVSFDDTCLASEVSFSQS

Test [2] is described as follows: Human pregnane X receptor (PXR) small molecule agonists, qHTS cell viability counter screen (AID 1346977). Note: nearly all actives have a fitted effect of over 50% in size. Note: potency is the fitted concentration of half-maximal effect. Summed up: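 Readout is CellTiter-Fluor fluorescence from PXR-Luc HepG2 cells. Plated cells rested 5hr, then were treated with compounds for 24hr at 37C and 5% CO2, with reagent present during the last hour.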
(qHTS replaces the single test concentration by a dilution series.)

Test [3] is described as follows: Caspase-3/7 induction in HepG2 cells by small molecules, qHTS assay (AID 1346978). Note: nearly all actives have a fitted effect of over 15% in size. Note: potency is the fitted concentration of half-maximal effect. Summed up:
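Caspase-3/7 induction was measured by Caspase-Glo 3/7 luminescence (30 min, room temperature) after a 17 hr compound exposure of wild-type HepG2 cells seeded at 2,000 per well and pre-incubated 5 hr.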

Test [4] can be described thus: Caspase-3/7 induction in CHO-K1 cells by small molecules, qHTS cell viability counter screen (AID 1346979). Note: nearly all actives have a fitted effect of over 35% in size. Note: potency is the fitted concentration of half-maximal effect. The essentials:
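To flag cytotoxic compounds, treated CHO-K1 wild-type cells were given CellTiter-Fluor at 16hr and read fluorescently after 1hr at 37C; the caspase-3/7 luminescence was measured in these same wells.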

Test [5] in a line: Caspase-3/7 induction in CHO-K1 cells by small molecules, qHTS assay (AID 1346980). Note: nearly all actives have a fitted effect of over 15% in size. Note: potency is the fitted concentration of half-maximal effect. The essentials:
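Luminescent Caspase-Glo 3/7 read (30min, room temperature) quantified apoptosis induction. Cells were wild-type CHO-K1, treated with compound for 17hr at 37 C and 5% CO2.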

A short description of test [6]: Caspase-3/7 induction in HepG2 cells by small molecules, qHTS cell viability counter screen (AID 1346981). Note: nearly all actives have a fitted effect of over 30% in size. Note: potency is the fitted concentration of half-maximal effect. The essentials:
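Wild-type HepG2 cells, 2,000/well, settled 5 hr at 37 C, 5% CO2 before compound addition. Viability read by CellTiter-Fluor fluorescence, reagent added after 16 hr compound exposure, then 1 hr at 37C, in the same wells as the caspase read.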

Test [7] has as its target Nuclear receptor subfamily 1 group I member 2 (Homo sapiens) (UniProt O75469). As to the kind of experiment: Human pregnane X receptor (PXR) small molecule agonists, qHTS assay (AID 1346982). Note: nearly all actives have a fitted effect of over 35% in size. Note: potency is the fitted concentration of half-maximal effect. Summed up: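 PXR-Luc HepG2 reporter cells (CYP3A4-driven luciferase) in 5% charcoal-stripped FBS medium, plated 5 h before compound addition, then treated 24 h at 37C. Luciferase read by ONE-Glo luminescence after 30 min at room temperature.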

Test [8] deals with Cytochrome P450 2D6 (Homo sapiens) (UniProt P10635). The test is described as follows: Cytochrome P450 Family 2 Subfamily D Member 6 (CYP2D6) small molecule antagonists: luciferase reporter qHTS assay (AID 1671196). Note: nearly all actives have a fitted effect of over 50% in size. Note: potency is the fitted concentration of half-maximal effect. The essentials: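 Cell-free P450-Glo system: CYP2D6 with proluciferin substrate was pre-incubated with compound for 10 min, then reacted with NADPH regeneration for 1 h at room temperature. Luciferin product was detected after 20 min, and data were reported as relative luminescence units.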
Cytochrome P450 2D6 (Homo sapiens), sequence (P10635 whole entry, looked up): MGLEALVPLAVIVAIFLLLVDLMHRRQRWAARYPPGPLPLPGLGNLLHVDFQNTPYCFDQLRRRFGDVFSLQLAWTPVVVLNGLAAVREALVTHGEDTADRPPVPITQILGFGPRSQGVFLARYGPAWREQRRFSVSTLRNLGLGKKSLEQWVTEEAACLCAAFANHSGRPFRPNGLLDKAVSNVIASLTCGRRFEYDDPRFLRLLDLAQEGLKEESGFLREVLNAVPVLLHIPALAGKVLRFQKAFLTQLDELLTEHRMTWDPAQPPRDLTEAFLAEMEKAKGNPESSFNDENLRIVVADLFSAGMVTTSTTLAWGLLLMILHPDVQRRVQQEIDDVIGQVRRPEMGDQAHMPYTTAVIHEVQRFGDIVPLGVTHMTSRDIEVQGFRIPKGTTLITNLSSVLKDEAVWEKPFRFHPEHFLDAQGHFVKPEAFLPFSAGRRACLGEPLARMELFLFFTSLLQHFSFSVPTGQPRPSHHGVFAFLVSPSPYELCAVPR

Test [9] addresses Cytochrome P450 2C19 (Homo sapiens) (UniProt P33261). The test is described as follows: Cytochrome P450 Family 2 Subfamily C Member 19 (CYP2C19) small molecule antagonists: luciferase reporter qHTS assay (AID 1671197). Note: nearly all actives have a fitted effect of over 65% in size. Note: potency is the fitted concentration of half-maximal effect. Summed up:
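Inhibition of CYP2C19 was scored from loss of luminescence in a P450-Glo proluciferin substrate assay, NADPH-started and run 1 h at 37C, with ketoconazole as positive control.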
(In a reporter assay the amount or activity of a reporter protein is the signal.)

Test [10] concerns the target Cytochrome P450 2C9 (Homo sapiens) (UniProt P11712). The test is described as follows: Cytochrome P450 Family 2 Subfamily C Member 9 (CYP2C9) small molecule antagonists: luciferase reporter qHTS assay (AID 1671198). Note: nearly all actives have a fitted effect of over 50% in size. Note: potency is the fitted concentration of half-maximal effect. The essentials: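 Enzyme-substrate mix preincubated with compound 10 min at room temperature; reaction started with NADPH regeneration solution, 1 h 37C. Luminescent luciferin product read after 20 min detection reagent.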

Test [11] deals with Cytochrome P450 1A2 (Homo sapiens) (UniProt P05177). The test is described as follows: Cytochrome P450 Family 1 Subfamily A Member 2 (CYP1A2) small molecule antagonists: luciferase reporter qHTS assay (AID 1671199). Note: nearly all actives have a fitted effect of over 50% in size. Note: potency is the fitted concentration of half-maximal effect. Summed up: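 P450-Glo CYP1A2 enzyme–proluciferin substrate mix with compound 10 min at room temperature, then NADPH regeneration 1 h at room temperature. Luciferin detection reagent added, luminescence read after 20 min; furafylline positive control.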
Cytochrome P450 1A2 (Homo sapiens), sequence (P05177 whole entry, looked up): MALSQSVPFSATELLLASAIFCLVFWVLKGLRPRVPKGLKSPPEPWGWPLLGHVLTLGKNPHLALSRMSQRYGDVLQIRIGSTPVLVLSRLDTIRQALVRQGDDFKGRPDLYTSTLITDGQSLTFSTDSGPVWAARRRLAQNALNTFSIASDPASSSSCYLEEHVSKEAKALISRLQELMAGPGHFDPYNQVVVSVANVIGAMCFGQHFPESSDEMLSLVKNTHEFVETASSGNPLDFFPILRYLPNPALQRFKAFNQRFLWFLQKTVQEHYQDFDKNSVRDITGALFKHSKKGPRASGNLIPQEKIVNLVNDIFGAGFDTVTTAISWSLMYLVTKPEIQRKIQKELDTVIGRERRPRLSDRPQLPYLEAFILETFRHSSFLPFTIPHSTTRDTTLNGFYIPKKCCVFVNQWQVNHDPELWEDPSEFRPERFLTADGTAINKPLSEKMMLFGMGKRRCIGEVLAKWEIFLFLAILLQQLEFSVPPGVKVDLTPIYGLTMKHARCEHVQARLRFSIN

Test [12] has as its target Voltage-gated inwardly rectifying potassium channel KCNH2 (Homo sapiens) (UniProt Q12809). The test is described as follows: Human Ether-a-go-go-Related Gene (hERG) channel small molecule antagonists: fluorescence cell-based qHTS assay (AID 1671200). Note: nearly all actives have a fitted effect of over 50% in size. Note: potency is the fitted concentration of half-maximal effect. The essentials:
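Measured: Tl+ flux via fluorescence (480/540 nm) in hERG-expressing U2OS cells after 1 h dye loading at room temperature.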
On the technique in general: hERG is a cardiac potassium channel; its block is linked to QT prolongation.

Test [13] addresses Nuclear receptor subfamily 1 group I member 2 (Rattus norvegicus) (UniProt Q9R1A7). As to the kind of experiment: Rat pregnane X receptor (rPXR) activation by small molecules, qHTS assay (AID 1346983). Note: nearly all actives have a fitted effect of over 20% in size. Conditions: rPXR luciferase reporter cells, One-Glo luminescence, 24 h; max activation: stronger effect = higher value. The essentials:
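Luminescent readout (One-Glo luciferase, 30 min room temperature) followed 24 hr compound treatment at 37 C of rPXR cells plated 2,000 per well and preincubated 5hr; qHTS format with compounds delivered in DMSO.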

Test [14] concerns the target Nuclear receptor subfamily 1 group I member 2 (Homo sapiens) (UniProt O75469). As to the kind of experiment: CYP3A4 induction through human pregnane X receptor (PXR) by small molecules, qHTS assay (AID 1346984). Note: nearly all actives have a fitted effect of over 40% in size. Summed up:
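DPX-2 HepG2 cells carrying a PXR response element and CYP3A4-promoter luciferase construct, treated with compounds 24 hr at 37C. Then P450-Glo CYP3A4 Luciferin-IPA substrate (3uM final) for 3 hr at 37C, One-Glo added, luminescence read.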

Test [15] shares this target. The test is described as follows: Human pregnane X receptor (PXR) activation by small molecules, qHTS assay (AID 1346985). Note: nearly all actives have a fitted effect of over 40% in size. The essentials: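 DPX-2 cells (HepG2 co-transfected with a PXR response element and a CYP3A4-promoter luciferase construct) were seeded at 2,000 per well, rested 5 hr at 37C, then exposed to DMSO-dissolved compounds for 24 hr. Activation was read as luciferase luminescence.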

The target of test [16] is Cytochrome P450 3A4 (Homo sapiens) (UniProt P08684). The test is described as follows: Cytochrome P450 Family 3 Subfamily A Member 4 (CYP3A4) small molecule antagonists: luciferase reporter qHTS assay (AID 1671201). Note: nearly all actives have a fitted effect of over 50% in size. Note: potency is the fitted concentration of half-maximal effect. Summed up: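 Setup: enzyme-substrate mix, compound pin transfer, 10 min RT. Reaction: NADPH regeneration solution, 1 h RT. Readout: detection reagent stops turnover, luminescence measured after 20 min, expressed in relative luminescence units.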
Cytochrome P450 3A4 (Homo sapiens), sequence (P08684 whole entry, looked up): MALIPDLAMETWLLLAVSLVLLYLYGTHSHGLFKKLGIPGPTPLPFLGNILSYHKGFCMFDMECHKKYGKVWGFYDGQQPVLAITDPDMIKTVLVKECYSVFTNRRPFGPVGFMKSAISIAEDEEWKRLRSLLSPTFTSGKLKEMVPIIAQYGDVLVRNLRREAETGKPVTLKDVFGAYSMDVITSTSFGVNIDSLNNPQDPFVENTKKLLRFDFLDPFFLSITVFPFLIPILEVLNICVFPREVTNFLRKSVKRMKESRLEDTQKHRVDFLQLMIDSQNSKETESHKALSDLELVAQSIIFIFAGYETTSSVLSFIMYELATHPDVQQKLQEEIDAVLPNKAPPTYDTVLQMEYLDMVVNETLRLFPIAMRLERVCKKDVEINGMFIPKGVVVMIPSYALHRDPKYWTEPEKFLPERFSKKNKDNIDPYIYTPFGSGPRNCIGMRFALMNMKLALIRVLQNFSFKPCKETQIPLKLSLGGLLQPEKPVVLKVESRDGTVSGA

SMILES strings stand for the structures. Where “and” joins values, the source holds several entries; their conditions need not be identical. Identical values can stand only once. Values without a mark were called inactive. Records with an inconclusive call do not appear. Calls of active or inactive are those of the source. Unless noted, calls come from the whole dose curve; as a rule, active = well fitted curve in the direction sought with a large enough effect in the repeat runs; inconclusive = weak or mixed curves; inactive = no such curve, though single readings can be large; an effect the other way counts as inactive or inconclusive.
% is set by controls: 0 for no effect and ±100 for the full control effect.

Nuclear receptor subfamily 1 group I member 2 (Homo sapiens), sequence (O75469 whole entry, looked up): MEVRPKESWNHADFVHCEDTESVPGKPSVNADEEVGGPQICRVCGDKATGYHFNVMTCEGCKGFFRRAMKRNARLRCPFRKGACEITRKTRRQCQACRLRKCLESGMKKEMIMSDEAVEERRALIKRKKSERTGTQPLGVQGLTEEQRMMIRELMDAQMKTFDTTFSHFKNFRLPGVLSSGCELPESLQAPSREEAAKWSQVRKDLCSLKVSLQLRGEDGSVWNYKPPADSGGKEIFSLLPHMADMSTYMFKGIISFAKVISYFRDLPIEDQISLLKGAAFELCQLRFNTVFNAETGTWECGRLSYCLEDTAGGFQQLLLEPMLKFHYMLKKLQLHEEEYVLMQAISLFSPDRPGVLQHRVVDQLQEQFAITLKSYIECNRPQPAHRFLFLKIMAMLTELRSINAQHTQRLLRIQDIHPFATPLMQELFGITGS
Cytochrome P450 2C9 (Homo sapiens), sequence (P11712 whole entry, looked up): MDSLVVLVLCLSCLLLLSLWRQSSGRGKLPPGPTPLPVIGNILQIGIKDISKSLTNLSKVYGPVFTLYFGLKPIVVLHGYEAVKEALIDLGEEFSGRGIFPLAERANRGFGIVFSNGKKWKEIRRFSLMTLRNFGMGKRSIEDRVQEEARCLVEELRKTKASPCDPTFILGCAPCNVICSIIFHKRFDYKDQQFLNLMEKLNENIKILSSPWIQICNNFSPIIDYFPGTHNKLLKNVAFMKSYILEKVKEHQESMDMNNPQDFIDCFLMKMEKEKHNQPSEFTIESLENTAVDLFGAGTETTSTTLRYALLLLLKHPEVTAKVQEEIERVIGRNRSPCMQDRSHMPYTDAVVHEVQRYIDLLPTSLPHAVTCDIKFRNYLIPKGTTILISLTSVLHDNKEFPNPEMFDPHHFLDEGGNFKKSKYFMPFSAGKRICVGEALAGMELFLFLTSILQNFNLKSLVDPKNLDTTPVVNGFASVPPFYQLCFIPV
Voltage-gated inwardly rectifying potassium channel KCNH2 (Homo sapiens), sequence (Q12809 whole entry, looked up): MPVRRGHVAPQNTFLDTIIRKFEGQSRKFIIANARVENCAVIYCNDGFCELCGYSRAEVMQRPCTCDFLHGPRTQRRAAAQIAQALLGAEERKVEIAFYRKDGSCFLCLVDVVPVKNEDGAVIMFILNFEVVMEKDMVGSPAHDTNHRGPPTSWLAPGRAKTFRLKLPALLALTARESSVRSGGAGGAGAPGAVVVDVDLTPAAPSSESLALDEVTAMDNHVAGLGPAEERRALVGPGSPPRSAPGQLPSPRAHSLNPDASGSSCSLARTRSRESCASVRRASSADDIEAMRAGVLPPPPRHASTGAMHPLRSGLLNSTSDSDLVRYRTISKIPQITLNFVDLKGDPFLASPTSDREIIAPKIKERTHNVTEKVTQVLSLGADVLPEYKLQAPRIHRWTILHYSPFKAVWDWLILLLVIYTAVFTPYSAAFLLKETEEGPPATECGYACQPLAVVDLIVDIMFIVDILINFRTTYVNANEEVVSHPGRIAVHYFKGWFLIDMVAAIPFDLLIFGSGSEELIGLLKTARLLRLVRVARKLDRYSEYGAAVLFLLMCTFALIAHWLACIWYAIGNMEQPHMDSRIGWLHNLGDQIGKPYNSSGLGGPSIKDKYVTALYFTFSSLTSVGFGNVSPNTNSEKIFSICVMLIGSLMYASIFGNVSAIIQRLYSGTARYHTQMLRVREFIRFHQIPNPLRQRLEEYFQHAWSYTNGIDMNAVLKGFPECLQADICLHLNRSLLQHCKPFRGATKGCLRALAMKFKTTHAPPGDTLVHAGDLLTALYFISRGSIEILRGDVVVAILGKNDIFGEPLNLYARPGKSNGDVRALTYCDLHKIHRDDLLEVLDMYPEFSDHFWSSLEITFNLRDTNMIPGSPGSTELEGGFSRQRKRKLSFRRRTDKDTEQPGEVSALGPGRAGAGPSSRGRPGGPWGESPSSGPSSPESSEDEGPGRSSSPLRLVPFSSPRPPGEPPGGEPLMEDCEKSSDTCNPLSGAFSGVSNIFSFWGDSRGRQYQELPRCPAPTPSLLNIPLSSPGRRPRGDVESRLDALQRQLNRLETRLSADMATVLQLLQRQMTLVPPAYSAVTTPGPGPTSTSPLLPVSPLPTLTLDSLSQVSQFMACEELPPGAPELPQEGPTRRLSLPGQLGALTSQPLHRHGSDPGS
Cytochrome P450 2C19 (Homo sapiens), sequence (P33261 whole entry, looked up): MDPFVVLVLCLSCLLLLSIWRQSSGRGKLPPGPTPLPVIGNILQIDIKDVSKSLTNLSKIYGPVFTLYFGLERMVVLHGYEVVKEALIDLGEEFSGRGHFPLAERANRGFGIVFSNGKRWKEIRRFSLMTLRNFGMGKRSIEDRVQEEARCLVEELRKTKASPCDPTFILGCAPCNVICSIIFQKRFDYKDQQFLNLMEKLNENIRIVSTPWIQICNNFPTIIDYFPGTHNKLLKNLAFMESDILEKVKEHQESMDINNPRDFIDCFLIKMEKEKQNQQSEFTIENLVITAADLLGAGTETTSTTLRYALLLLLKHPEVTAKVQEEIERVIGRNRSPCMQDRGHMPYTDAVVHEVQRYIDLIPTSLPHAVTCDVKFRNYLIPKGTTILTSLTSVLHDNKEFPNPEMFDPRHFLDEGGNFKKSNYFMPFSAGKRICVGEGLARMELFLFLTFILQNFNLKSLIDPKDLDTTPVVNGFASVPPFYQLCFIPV
Nuclear receptor subfamily 1 group I member 2 (Rattus norvegicus), sequence (Q9R1A7 whole entry, looked up): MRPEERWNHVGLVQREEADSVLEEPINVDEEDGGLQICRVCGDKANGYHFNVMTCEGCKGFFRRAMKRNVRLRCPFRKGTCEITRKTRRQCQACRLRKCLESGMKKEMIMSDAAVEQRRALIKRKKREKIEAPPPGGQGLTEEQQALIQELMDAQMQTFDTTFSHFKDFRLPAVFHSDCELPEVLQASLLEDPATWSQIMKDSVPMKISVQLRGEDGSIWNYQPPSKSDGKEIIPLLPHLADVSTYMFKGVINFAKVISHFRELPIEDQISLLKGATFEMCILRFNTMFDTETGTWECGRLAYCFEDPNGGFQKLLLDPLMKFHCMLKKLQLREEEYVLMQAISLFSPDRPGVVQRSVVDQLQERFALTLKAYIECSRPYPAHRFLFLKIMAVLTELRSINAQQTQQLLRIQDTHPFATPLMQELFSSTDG

As for `CCCCOc1ccc(N)cc1`, the compound was classed as inactive in [1]. The Potency entry in test [2], in test [3], in [4], in [5], in test [6] and in test [12] was “inactive” in each case. The Potency is 54.5 µM (active) in test [7]; 39.9 µM (active) in test [8]; 28.3 µM (active) in [9]; 39.9 µM (active) in test [10]; 11.2 µM (active) in [11].
`C/C(=C(\CCO)SS/C(CCO)=C(\C)N(C=O)Cc1cnc(C)nc1N)N(C=O)Cc1cnc(C)nc1N`: in test [1], the compound was classed as inactive. The Potency entry in test [2], in test [3], in [4], in test [5], in test [6] and in [7] was “inactive” throughout. Besides, the Potency entry in test [14], in [15], in test [8], in test [10], in [11] and in test [12] was “inactive” throughout. For the same compound, in test [13], the max activation was -1.12%.
As for `CCCC1CCOC(C)S1` (stereo not given), the compound was called inactive in [1]. The Potency entry in [2], in test [3], in [4], in test [5], in test [6] and in [7] was “inactive” each time. For the same compound, the Potency entry in [8], in test [9], in test [10], in [11] and in test [16] was “inactive” each time.
`CCN(CCCCOC(=O)c1ccc(OC)c(OC)c1)C(C)Cc1ccc(OC)cc1` (stereo not given): the result in test [1] was inactive. Moreover, the Potency result in test [2], in test [3], in test [4], in [5], in test [6] and in test [7] was “inactive” each time. Besides, the Potency result in [14], in test [15], in [10] and in test [11] was “inactive” throughout. For the same compound, the max activation in [13] was 3.44%. Besides, the Potency in test [12] is 3.38 µM (active).
Turning to `C[C@@H](O)[C@H]1C(=O)N2C(C(=O)O)=C(S[C@@H]3CN[C@H](CNS(N)(=O)=O)C3)[C@H](C)[C@H]12`, in test [1], the outcome was inactive. Besides, the Potency entry in test [2], in test [3], in [4], in test [5], in test [6] and in test [14] was “inactive” in each case. In addition, the Potency entry in test [15] and in test [8] was “inactive” throughout. Also, the Potency is 18.8 µM (active) in test [7], 9.77 µM (active) in [9], 15.5 µM (active) in test [10] and 3.89 µM (active) in test [16]. In [13], the max activation is -2.11%.
In the case of `CC1=C(C)C(=O)C(CCCCC#CCCCC#CCO)=C(C)C1=O`, the compound was classed as inactive in test [1]. Further, the Potency result in test [2], in test [3], in test [5] and in test [6] was “inactive” each time. Also, the Potency in test [4] is 29.8 µM (active); in [7] it was 26.6 µM (active); in test [8], 15.5 µM (active); in [9], 11 µM (active); in test [10] it was 6.92 µM (active); in test [11], 4.9 µM (active).
Consider `CC(C)C[C@H](NC(=O)[C@H](Cc1ccccc1)NC(=O)c1cnccn1)B(O)O`, for which the compound was classed as inactive in test [1]. For the same compound, the Potency in [2] was 0.0422 µM (active); in test [3], 0.211 µM (active); in [4] it was 0.0168 µM (active); in test [5], 0.0067 µM (active); in [6] it was 0.0841 µM (active); in test [7], 0.0084 µM (active). Besides, the Potency is 34.7 µM (active) in test [9] and 24.5 µM (active) in test [11]. The max activation in test [13] was -18.4% and -17.1%. The Potency entry in test [14], in [15] and in test [8] was “inactive” throughout.
As to `O=c1c2ccccc2oc2ccccc12`, the result in test [1] was inactive. Also, the Potency entry in test [2], in test [3], in [4], in [5], in test [6] and in [7] was “inactive” in each case. Moreover, the Potency result in [8], in test [12] and in test [16] was “inactive” each time. The results for the Potency in [9], in test [10] and in [11] were 28.3 µM (active), 39.9 µM (active) and 0.564 µM (active), respectively.
Turning to `C=CC(=O)OCCCCCCCCCC`, the compound was classed as inactive in test [1]. Moreover, the Potency result in [2], in [3], in test [4], in test [5], in test [6] and in test [7] was “inactive” throughout. In addition, the Potency entry in test [8], in test [9], in test [10], in test [11], in [12] and in [16] was “inactive” in each case.
